Measurements from PubChem BioAssay.

Legend:
[1] = tested on: Botulinum neurotoxin type F light chain protease (Clostridium botulinum); experiment: Clostridium botulinum type F light chain protease inhibitors, microsphere substrate cleavage, validation (AID 588459); conditions: multiplex microsphere protease substrate cleavage assay, flow cytometry; at 10 µM; stronger effect = higher value
[2] = biological target: Botulinum neurotoxin type A (Clostridium botulinum) (UniProt P0DPI0); experiment: BoNT/A light chain protease inhibitors, biochemical, multiplex microsphere flow cytometry, validation set (AID 588460); conditions: at 10 µM, stronger effect = higher value
[3] = biological target: Lethal factor (Bacillus anthracis) (UniProt P15917); experiment: Bacillus anthracis lethal factor inhibition, microsphere flow cytometry protease assay, validation at 10 µM (AID 588461); conditions: multiplex microsphere protease cleavage assay, stronger effect = higher value

Measured: inhibition

Sequence of Botulinum neurotoxin type A (Clostridium botulinum) (P0DPI0 whole entry, looked up): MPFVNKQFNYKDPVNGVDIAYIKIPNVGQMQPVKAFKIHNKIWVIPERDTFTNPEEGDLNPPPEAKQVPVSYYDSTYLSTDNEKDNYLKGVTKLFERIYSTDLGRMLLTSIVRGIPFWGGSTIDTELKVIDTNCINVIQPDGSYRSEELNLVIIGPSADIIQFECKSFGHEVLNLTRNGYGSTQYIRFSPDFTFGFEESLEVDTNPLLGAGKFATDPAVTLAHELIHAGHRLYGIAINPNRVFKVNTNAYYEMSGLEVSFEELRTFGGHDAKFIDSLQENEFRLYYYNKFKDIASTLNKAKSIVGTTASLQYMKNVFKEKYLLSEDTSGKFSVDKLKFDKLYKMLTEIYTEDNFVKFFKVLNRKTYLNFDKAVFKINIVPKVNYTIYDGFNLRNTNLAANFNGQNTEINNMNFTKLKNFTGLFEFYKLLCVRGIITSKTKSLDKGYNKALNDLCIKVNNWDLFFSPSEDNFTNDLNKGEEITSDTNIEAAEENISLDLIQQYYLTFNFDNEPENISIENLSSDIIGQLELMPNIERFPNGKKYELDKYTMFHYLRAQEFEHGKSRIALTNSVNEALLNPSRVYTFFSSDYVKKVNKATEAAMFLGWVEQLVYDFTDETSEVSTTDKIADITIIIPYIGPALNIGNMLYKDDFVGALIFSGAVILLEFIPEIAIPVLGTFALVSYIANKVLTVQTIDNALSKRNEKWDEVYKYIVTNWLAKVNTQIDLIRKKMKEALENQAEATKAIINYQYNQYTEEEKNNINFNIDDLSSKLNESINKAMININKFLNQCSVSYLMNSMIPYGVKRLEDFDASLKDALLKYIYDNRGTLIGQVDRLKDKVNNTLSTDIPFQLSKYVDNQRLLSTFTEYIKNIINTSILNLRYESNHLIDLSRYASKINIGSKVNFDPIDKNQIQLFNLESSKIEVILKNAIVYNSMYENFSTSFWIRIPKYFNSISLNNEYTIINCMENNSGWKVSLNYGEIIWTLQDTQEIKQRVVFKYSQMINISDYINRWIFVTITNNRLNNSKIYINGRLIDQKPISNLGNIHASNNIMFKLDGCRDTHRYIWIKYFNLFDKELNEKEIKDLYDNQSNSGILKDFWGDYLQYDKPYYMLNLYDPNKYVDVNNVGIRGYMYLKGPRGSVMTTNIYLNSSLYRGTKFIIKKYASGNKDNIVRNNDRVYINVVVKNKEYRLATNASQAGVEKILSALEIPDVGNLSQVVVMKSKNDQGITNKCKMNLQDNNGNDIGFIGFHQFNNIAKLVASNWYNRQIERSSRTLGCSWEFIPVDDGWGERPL
Sequence of Lethal factor (Bacillus anthracis) (P15917 whole entry, looked up): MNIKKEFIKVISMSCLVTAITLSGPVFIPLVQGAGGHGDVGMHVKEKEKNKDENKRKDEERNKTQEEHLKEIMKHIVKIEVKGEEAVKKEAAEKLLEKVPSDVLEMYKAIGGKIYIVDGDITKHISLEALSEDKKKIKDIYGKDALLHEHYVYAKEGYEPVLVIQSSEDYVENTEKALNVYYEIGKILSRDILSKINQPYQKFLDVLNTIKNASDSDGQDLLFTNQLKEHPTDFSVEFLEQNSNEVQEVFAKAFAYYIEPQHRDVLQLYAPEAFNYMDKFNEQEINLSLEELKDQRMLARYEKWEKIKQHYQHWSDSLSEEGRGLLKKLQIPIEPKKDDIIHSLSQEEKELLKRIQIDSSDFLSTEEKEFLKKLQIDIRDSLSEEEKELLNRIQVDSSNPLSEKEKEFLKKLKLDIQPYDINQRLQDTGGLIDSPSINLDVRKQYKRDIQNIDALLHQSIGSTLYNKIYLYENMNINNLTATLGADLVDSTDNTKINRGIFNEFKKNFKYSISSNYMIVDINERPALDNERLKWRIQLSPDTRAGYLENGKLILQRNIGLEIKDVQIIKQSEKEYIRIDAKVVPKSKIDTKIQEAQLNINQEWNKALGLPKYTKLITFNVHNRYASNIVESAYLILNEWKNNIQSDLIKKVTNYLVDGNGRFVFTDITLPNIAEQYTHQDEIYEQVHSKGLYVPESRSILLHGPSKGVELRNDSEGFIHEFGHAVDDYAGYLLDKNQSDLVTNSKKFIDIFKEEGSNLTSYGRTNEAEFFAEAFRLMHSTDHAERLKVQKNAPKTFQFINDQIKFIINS

CCCC(=O)O[C@]1(C(=O)CCl)[C@@H](C)C[C@H]2[C@@H]3CCC4=CC(=O)C=C[C@]4(C)[C@@]3(F)C(=O)C[C@@]21C
inactive: [1] 0.9% | [2] -0.6% | [3] 1%

O=C1C(=O)c2ccccc2C(O)=C1c1ccccc1F
inactive: [1] 4.6% | [2] 0.5% | [3] -1.5%

CCOC(=O)[C@H](CCc1ccccc1)N[C@@H](C)C(=O)N1CCC[C@H]1C(=O)O
inactive: [1] 3.5% | [2] 0.2% | [3] 3.9%

Cc1ccc(OCc2nc(-c3cccnc3)no2)cc1C
inactive: [1] -0.8% | [2] 0.4% | [3] -6.5%

CC[N+](C)(C)c1cccc(O)c1
inactive: [1] 1.7% | [2] -0.2% | [3] 0.7%

CCn1cc(CN2N=C(C)CC2c2ccccc2)c(C)n1 (stereo not given)
inactive: [1] -0.5% | [2] 0% | [3] -2.2%

CC[C@H]1CN2CCc3cc(OC)c(OC)cc3[C@@H]2C[C@@H]1C[C@H]1NCCc2cc(OC)c(OC)cc21
inactive: [1] 3.7% | [2] 0.9% | [3] 0.6%

O=C(Oc1cccccc1=O)c1ccccc1
inactive: [1] 1.1% | [2] -1.5% | [3] 0.9%

N/C(=N\OC(=O)/C=C/c1ccccc1)c1ccc(Br)cc1
inactive: [1] -3.1% | [2] -0.1% | [3] 2.5%

CCOc1cc2c(cc1OCC)C(c1ccccc1)N(c1ccc(C(=O)O)cc1)C(=O)C2 (stereo not given)
inactive: [1] -1.8% | [2] -0.7% | [3] -5.2%
